Data from PubChem BioAssay (NCI).
This is part of a sample that, as a whole, favours compounds with a hit. Of some 83,000 tested, about 20% had one in any assay.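 For each line, cells grew in 96-well plates with the test compound present at a single concentration for 48 hours.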 Activity calls are given as the source filed them. How the source made its calls: active means growth percent below 10; inactive means the rest.

Assays:
Assay in all cases: NCI-60 one-dose screen, 48 h (100 = growth as untreated, 0 = no growth, -100 = all killed)
Details in all cases: 10 µM
HT29 colon = tested on: HT29 colon
SNB-75 CNS = tested on: SNB-75 CNS
SNB-19 CNS = tested on: SNB-19 CNS
U251 CNS = tested on: U251 CNS
PC-3 prostate = tested on: PC-3 prostate
SK-MEL-5 melanoma = tested on: SK-MEL-5 melanoma
UACC-62 melanoma = tested on: UACC-62 melanoma
LOX IMVI melanoma = tested on: LOX IMVI melanoma
SK-MEL-28 melanoma = tested on: SK-MEL-28 melanoma
SK-MEL-2 melanoma = tested on: SK-MEL-2 melanoma
EKVX NSCLC = tested on: EKVX NSCLC
SN12C renal = tested on: SN12C renal
UO-31 renal = tested on: UO-31 renal
TK-10 renal = tested on: TK-10 renal
ACHN renal = tested on: ACHN renal
CAKI-1 renal = tested on: CAKI-1 renal
CCRF-CEM leukemia = tested on: CCRF-CEM leukemia
MOLT-4 leukemia = tested on: MOLT-4 leukemia
SR leukemia = tested on: SR leukemia
A498 renal = tested on: A498 renal

Measured: growth

CC(C)N(CCNc1nc(C(Cl)(Cl)Cl)nc2cc(Cl)ccc12)C(C)C
active: HT29 colon -32.9% | SNB-75 CNS 8.33% | U251 CNS -61.5% | PC-3 prostate -5.1% | SK-MEL-5 melanoma -97% | UACC-62 melanoma -62.2% | LOX IMVI melanoma -80.2% | SK-MEL-28 melanoma -80.9% | SK-MEL-2 melanoma -60% | EKVX NSCLC 8.11% | UO-31 renal -29% | TK-10 renal -84.3% | ACHN renal -36.2% | CAKI-1 renal -84.1% | CCRF-CEM leukemia -8.62% | MOLT-4 leukemia -21.4% | SR leukemia -28.4%
inactive: SNB-19 CNS 22.9% | SN12C renal 17.9%

Nc1nc(N=Nc2ccc(O)cc2)cc(=O)[nH]1
inactive: HT29 colon 123% | SNB-75 CNS 119% | SNB-19 CNS 99.5% | U251 CNS 93.6% | PC-3 prostate 104% | SK-MEL-5 melanoma 96.6% | UACC-62 melanoma 101% | LOX IMVI melanoma 93.7% | SK-MEL-28 melanoma 106% | SK-MEL-2 melanoma 144% | EKVX NSCLC 91.4% | SN12C renal 101% | UO-31 renal 93.6% | TK-10 renal 120% | ACHN renal 105% | CAKI-1 renal 91.4% | CCRF-CEM leukemia 97.5% | MOLT-4 leukemia 104% | SR leukemia 94.3%

CC12O[C@H](C[C@@H](OC(=O)c3ccccc3)[C@H]1O)n1c3ccccc3c3c4c(c5c6ccccc6n2c5c31)C(=O)NC4=O
active: UO-31 renal -13.9% | TK-10 renal 7.3% | A498 renal -25.6%
inactive: HT29 colon 78.5% | SNB-75 CNS 45.7% | SNB-19 CNS 101% | U251 CNS 77.1% | PC-3 prostate 42.5% | SK-MEL-5 melanoma 48.6% | UACC-62 melanoma 55% | LOX IMVI melanoma 72.7% | SK-MEL-28 melanoma 90.4% | SK-MEL-2 melanoma 54.2% | EKVX NSCLC 36.4% | SN12C renal 33% | ACHN renal 39.4% | CCRF-CEM leukemia 64% | MOLT-4 leukemia 64.3% | SR leukemia 50.3%

Cc1ccc(Nc2nnc(-c3cc(-c4ccncc4)n(-c4ccccc4)n3)s2)cc1
inactive: HT29 colon 36.9% | SNB-75 CNS 116% | SNB-19 CNS 89.7% | U251 CNS 65.6% | PC-3 prostate 56.1% | SK-MEL-5 melanoma 67.7% | UACC-62 melanoma 83.9% | LOX IMVI melanoma 58.5% | SK-MEL-28 melanoma 106% | SK-MEL-2 melanoma 92.4% | EKVX NSCLC 97.7% | SN12C renal 88.5% | UO-31 renal 40.3% | TK-10 renal 102% | ACHN renal 83% | CAKI-1 renal 85.9% | CCRF-CEM leukemia 35.7% | MOLT-4 leukemia 59.5% | SR leukemia 63.6%

COc1ccc(-c2csc(NC(=O)CSc3nc(C)c(-c4ccccc4)n3Nc3ccccc3)n2)cc1
active: UO-31 renal 4.89%
inactive: HT29 colon 67.7% | SNB-75 CNS 49% | SNB-19 CNS 82.7% | U251 CNS 61.7% | PC-3 prostate 34% | SK-MEL-5 melanoma 54.4% | UACC-62 melanoma 47% | LOX IMVI melanoma 36.8% | SK-MEL-28 melanoma 89.6% | SK-MEL-2 melanoma 82% | EKVX NSCLC 38.3% | SN12C renal 42.1% | TK-10 renal 86.1% | ACHN renal 59% | CAKI-1 renal 20% | MOLT-4 leukemia 31.1% | SR leukemia 40.7%

CCOC(=O)C(=Cc1ccc(Br)cc1)C(=O)OCC
active: HT29 colon -64% | U251 CNS -46% | PC-3 prostate -30.4% | SK-MEL-5 melanoma -47.9% | UACC-62 melanoma -72.6% | LOX IMVI melanoma -85.7% | SK-MEL-28 melanoma -74.5% | SK-MEL-2 melanoma -61.5% | SN12C renal -21% | UO-31 renal -85.7% | TK-10 renal 8.18% | ACHN renal -81% | A498 renal -12.6% | CCRF-CEM leukemia -29.1% | MOLT-4 leukemia -8.75% | SR leukemia -42%
inactive: SNB-75 CNS 12.7% | SNB-19 CNS 63.1% | EKVX NSCLC 50.5%

O=[P@@]1(c2ccccc2)O[C@H](COCc2ccccc2)[C@@H](OCc2ccccc2)[C@H](OCc2ccccc2)[C@H]1O
active: SNB-75 CNS -12.1%
inactive: HT29 colon 90.8% | SNB-19 CNS 55.3% | U251 CNS 39.4% | PC-3 prostate 78.7% | SK-MEL-5 melanoma 73% | UACC-62 melanoma 50.8% | LOX IMVI melanoma 95.7% | SK-MEL-28 melanoma 97% | SK-MEL-2 melanoma 67.2% | EKVX NSCLC 70.7% | SN12C renal 82.9% | UO-31 renal 90.5% | TK-10 renal 76% | ACHN renal 78.7% | CAKI-1 renal 72.8% | CCRF-CEM leukemia 92.3% | MOLT-4 leukemia 94.3% | SR leukemia 103%

O=C(N/N=C/c1ccccc1O)C(O)(c1ccccc1)c1ccccc1
inactive: HT29 colon 49.7% | SNB-75 CNS 68.8% | SNB-19 CNS 66% | U251 CNS 45.9% | PC-3 prostate 55.5% | SK-MEL-5 melanoma 62.1% | UACC-62 melanoma 51.9% | LOX IMVI melanoma 25.7% | SK-MEL-28 melanoma 69.7% | SK-MEL-2 melanoma 107% | EKVX NSCLC 20% | SN12C renal 66.3% | UO-31 renal 23.7% | TK-10 renal 53.9% | ACHN renal 35.5% | CAKI-1 renal 23% | CCRF-CEM leukemia 24.7% | MOLT-4 leukemia 31.2% | SR leukemia 42.6%

COc1ccc(OC)c(/C=C/c2nc(SC)n(-c3ccc(Cl)cc3)n2)c1
inactive: HT29 colon 90.3% | SNB-75 CNS 72.1% | SNB-19 CNS 81.4% | U251 CNS 78.1% | PC-3 prostate 38.9% | SK-MEL-5 melanoma 53.4% | UACC-62 melanoma 49.5% | LOX IMVI melanoma 83.3% | SK-MEL-28 melanoma 85.1% | SK-MEL-2 melanoma 88.5% | EKVX NSCLC 61.4% | SN12C renal 80.3% | UO-31 renal 39.6% | TK-10 renal 92.3% | ACHN renal 67.9% | CAKI-1 renal 64.5% | CCRF-CEM leukemia 71.4% | MOLT-4 leukemia 73% | SR leukemia 41.5%

O=C(N/N=C/c1ccccc1)C(Oc1ccccc1)c1ccccc1 (stereo not given)
inactive: HT29 colon 100% | SNB-75 CNS 83.9% | SNB-19 CNS 94.6% | U251 CNS 106% | PC-3 prostate 90.6% | SK-MEL-5 melanoma 93.5% | UACC-62 melanoma 74.9% | LOX IMVI melanoma 90.1% | SK-MEL-28 melanoma 93.6% | SK-MEL-2 melanoma 120% | EKVX NSCLC 80.8% | SN12C renal 96.5% | UO-31 renal 76% | TK-10 renal 106% | ACHN renal 93.1% | CAKI-1 renal 85.6% | CCRF-CEM leukemia 93.7% | MOLT-4 leukemia 101% | SR leukemia 91.8%

N=C(N)c1ccc(-c2ccc(-c3ccccc3)o2)nc1
inactive: HT29 colon 19.3% | SNB-75 CNS 38.5% | SNB-19 CNS 82.7% | U251 CNS 83.6% | PC-3 prostate 71.7% | SK-MEL-5 melanoma 86.1% | UACC-62 melanoma 103% | LOX IMVI melanoma 83.4% | SK-MEL-28 melanoma 96.2% | SK-MEL-2 melanoma 109% | SN12C renal 86.6% | UO-31 renal 65.7% | TK-10 renal 111% | ACHN renal 92.4% | CAKI-1 renal 83.8% | A498 renal 45.7% | CCRF-CEM leukemia 82.5% | MOLT-4 leukemia 60% | SR leukemia 55.6%

CS(=O)(=O)Nc1ccc(Nc2c3ccccc3nc3cc([N+](=O)[O-])ccc23)cc1
active: LOX IMVI melanoma -27.1% | CCRF-CEM leukemia 2.39% | MOLT-4 leukemia 4.17%
inactive: HT29 colon 11.8% | SNB-75 CNS 41.3% | SNB-19 CNS 43.3% | U251 CNS 21% | PC-3 prostate 44.4% | SK-MEL-5 melanoma 13.5% | UACC-62 melanoma 32.2% | SK-MEL-28 melanoma 43.4% | SK-MEL-2 melanoma 23.3% | SN12C renal 20.3% | UO-31 renal 16.6% | TK-10 renal 16% | ACHN renal 12.6% | CAKI-1 renal 37.7% | A498 renal 45.4%

CC(=O)[C@H]1CC[C@H]2[C@@H]3CCC4=CC(=O)C=C[C@]4(C)[C@H]3CC[C@]12C
inactive: HT29 colon 96.2% | SNB-75 CNS 90.3% | SNB-19 CNS 114% | U251 CNS 95.1% | PC-3 prostate 87.7% | SK-MEL-5 melanoma 82.5% | UACC-62 melanoma 80.3% | LOX IMVI melanoma 88.6% | SK-MEL-28 melanoma 109% | SK-MEL-2 melanoma 102% | EKVX NSCLC 60.1% | SN12C renal 95.9% | UO-31 renal 88.5% | TK-10 renal 106% | CAKI-1 renal 87.8% | A498 renal 60.4% | CCRF-CEM leukemia 87.2% | MOLT-4 leukemia 87.1% | SR leukemia 84.4%
